Screens as filed in PubChem BioAssay.
Rows were chosen to be rich in hits. Some 19% of all compounds tested hit in one or more screens of this group.
TDP1 cell noCPT = qHTS for Inhibitors of human tyrosyl-DNA phosphodiesterase 1 (TDP1): qHTS in cells in absence of CPT; DT40 Tdp1-/- hTDP1 cells, no CPT, ATP luminescence, 48 h; Potency, µM (series often up to 46.2 µM), actives largely listed as inhibitors; actives 15% (n = 420,000); note: nearly all actives have a fitted effect of over 55% in size
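Chicken DT40 Tdp1-/- cells complemented with human TDP1, screened without camptothecin (DMSO vehicle only), 400 cells/well. Compounds pin-transferred, cells incubated at 37 °C for at least 48 hr. Growth read as ATP-dependent luminescence (CellTiter-Glo, 30 min at RT).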
IL-1B inflam inh = qHTS for Inhibitors of Inflammasome Signaling: IL-1-beta AlphaLISA Primary Screen; THP-1 LPS/ATP IL-1B secretion, AlphaLISA, 16 h; stronger effect = lower value; activity change, % at 57.5 µM; actives 4.7% (n = 360,000); AID 743279, 2014; in the data active = activity change below about -50%; inconclusive = mostly about -30% to -49%
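THP-1 cells pretreated 1 hr with compounds (up to 57.5 uM final), then stimulated with LPS (250 ng/mL final) plus ATP (1.25 mM final); secreted IL-1B measured by AlphaLISA after 16 hr, decreased signal indicating inhibition.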
TDP1 inh = qHTS Assay for Inhibitors of Tyrosyl-DNA Phosphodiesterase (TDP1). recombinant TDP1, AlphaScreen DNA substrate cleavage. Potency, µM (doses to about 130 µM), hits mostly inhibitors. actives 0.28% (n = 350,000). AID 485290, 2010; note: nearly all actives have a fitted effect of over 40% in size
Target sequence (Q9NUW8 whole entry, looked up): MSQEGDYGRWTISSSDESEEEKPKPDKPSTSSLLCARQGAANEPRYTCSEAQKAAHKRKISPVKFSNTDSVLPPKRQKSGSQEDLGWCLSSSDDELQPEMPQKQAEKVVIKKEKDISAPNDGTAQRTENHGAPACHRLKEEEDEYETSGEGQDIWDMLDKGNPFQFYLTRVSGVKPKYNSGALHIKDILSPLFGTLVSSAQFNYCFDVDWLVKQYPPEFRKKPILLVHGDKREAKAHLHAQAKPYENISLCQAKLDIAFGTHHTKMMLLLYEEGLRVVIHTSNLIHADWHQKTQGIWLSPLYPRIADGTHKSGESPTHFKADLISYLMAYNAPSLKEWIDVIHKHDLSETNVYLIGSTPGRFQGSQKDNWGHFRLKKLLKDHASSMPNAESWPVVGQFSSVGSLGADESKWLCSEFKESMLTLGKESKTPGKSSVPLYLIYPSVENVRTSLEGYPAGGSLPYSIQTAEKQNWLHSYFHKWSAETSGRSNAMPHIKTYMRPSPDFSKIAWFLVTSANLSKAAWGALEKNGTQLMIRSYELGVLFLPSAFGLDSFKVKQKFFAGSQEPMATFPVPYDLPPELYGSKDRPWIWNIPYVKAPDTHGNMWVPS
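Signal: AlphaScreen proximity between streptavidin donor and anti-FITC acceptor beads on intact substrate. Reaction: Tdp1 1 nM, substrate 15 nM final, 5 min RT after 15 min compound preincubation.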
DT40 TDP1 CPT = qHTS for Inhibitors of human tyrosyl-DNA phosphodiesterase 1 (TDP1): qHTS in cells in presence of CPT; actives 12% (n = 420,000); chicken DT40 Tdp1-/-;hTDP1 cells + 20 nM CPT, ATP luminescence, 48 h; AID 686979, 2013; Potency, µM (highest dose often 46.2 µM), hits mostly inhibitors; note: nearly all actives have a fitted effect of over 55% in size
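Chicken DT40 Tdp1-/- cells complemented with human TDP1, 400 cells/well, exposed to compounds plus 20 nM camptothecin for at least 48 h at 37 C; viability read as ATP content by CellTiter-Glo luminescence.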
HepG2 viability = qHTS for Inhibitors of TGF-b: Cytotox Counterscreen; HepG2 CAGA-GFP viability, ATP luminescence, 18 h; Potency, µM (titrated, usually from 46.1 µM), actives largely listed as cytotoxic; actives 0.76% (n = 410,000)
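CellTiter-Glo luminescence gave cytotoxicity after 18 hours at 37 degrees C. The cells were HepG2 CAGA-GFP in 1% FBS DMEM, stimulated with 500 pg/mL TGF-beta after compound addition. %Activity was normalised to no-cell wells (complete cell-killing) and DMSO (no toxicity), and curves were fitted and classified.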
TGFb SMAD3 inh = qHTS for Inhibitors of TGF-b; AID 588855, 2011; Potency, µM (titrated, usually from 46.1 µM), actives largely listed as inhibitors; actives 1.2% (n = 410,000); HepG2 CAGA-GFP TGF-b/SMAD3 reporter, GFP fluorescence, 18 h; TGF-beta stimulated, 500 pg/mL final; note: nearly all actives have a fitted effect of over 65% in size
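TGF-beta reporter screen: HEPG2 CAGA-GFP, 1% FBS, 500 pg/mL TGF-beta final, 18 h; per-cell GFP summed per well; curves fitted and categorized by class.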
A number is an active result; i = inactive; ? = inconclusive; nt = no result given; [ ] = dose if it differs, or a comment. Unless noted, calls come from the whole dose curve; as a rule, active = well fitted curve in the direction sought with a large enough effect; inconclusive = small, poorly fitted or top-dose-only effect, or another doubt; inactive = no such curve, though single readings can be large; an effect the other way counts as inactive or inconclusive.

SMILES	TDP1 cell noCPT	IL-1B inflam inh	TDP1 inh	DT40 TDP1 CPT	HepG2 viability	TGFb SMAD3 inh
COc1cc2nc(CN3CCC(Cc4ccccc4)CC3)[nH]c(=O)c2cc1OC	?	i	i	?	i	i
CC[C@@H](C)[C@H](NC(=O)OCc1ccccc1)c1nnc([C@@H](NC(=O)OCc2ccccc2)[C@@H](C)CC)o1	?	i	i	?	i	?
COc1cc(OC)c(-n2cc(-c3ccc(OC)c(OC)c3)[nH]c2=S)cc1Cl	i	?	nt	i	i	i
OCCN(CCO)c1ccc2ccccc2c1	i	i	i	i	i	i
Cc1ccc2nc(-c3ccc(-c4ccccn4)s3)cn2c1	?	i	nt	i	i	i
Cc1cccc(N(C)C(=O)c2cc3cc4ccc(C)cc4nc3o2)c1	18µM	i	i	12µM	i	i
Cc1cc(C)c(NC(=O)C(C)n2c(=O)cc(-c3ccccc3)c3c(C)nn(C)c32)c(C)c1 (stereo not given)	i	nt	i	i	i	i
CN1C(=O)C(O)(CC(=O)c2cccc(-n3cccc3)c2)c2ccccc21 (stereo not given)	?	i	i	21µM	i	i
Cc1cc([N+](=O)[O-])ccc1NC(c1nnc(-c2ccccc2)o1)c1ccccc1F (stereo not given)	i	nt	i	i	i	i
Cc1[nH]c2ccc(C(=O)OC(C)C(=O)NCc3ccccc3)cc2c1C (stereo not given)	6.51µM	-56.5	nt	13µM	i	i
O=C(Nc1ccc(Br)cc1)C1CCCN(S(=O)(=O)c2ccc(Br)s2)C1 (stereo not given)	?	nt	i	?	i	i
CC(C)OC(=O)c1cc2c(ccn2C)n1CC(=O)N(Cc1ccccc1)c1ccccc1	16.4µM	-63.7	i	?	i	?
Nc1nonc1-n1nnc(C(=O)N/N=C/c2cc(Br)ccc2O)c1CNc1ccccc1	8.2µM	i	i	8.2µM	i	i
Cc1cccc(NS(=O)(=O)c2cccc(C(=O)N3CCCCCCC3)c2)c1	5.2µM	-60	i	18µM	i	?
COc1ccc(N2CCN(C(=O)CCn3cnc4onc(-c5ccc(F)cc5)c4c3=O)CC2)cc1	?	nt	i	23.1µM	i	i
O=C(O)C(Cc1ccc(OS(=O)(=O)Cc2ccccc2)cc1)NS(=O)(=O)Cc1ccccc1 (stereo not given)	i	i	nt	i	i	i
Cc1ccc(S(=O)(=O)N2C3CCCCC3O[C@H]2CC(=O)Oc2ccccc2)cc1 (stereo not given in full)	i	i	nt	?	nt	nt
CN(C)c1oc(/C=C/c2ccc(F)cc2)nc1C#N	i	nt	i	i	i	nt
CC(=NNC(=O)c1ccncc1)c1ccc(O)cc1O	7.3µM	i	nt	?	i	i
CCOC(=O)N1CCc2c(sc3c2c(=O)n(-c2ccc(CC)cc2)c(=O)n3CC(=O)NCC2CCCO2)C1 (stereo not given)	1.3µM	i	i	4.6µM	i	i
Cc1cccc(CNc2ncc(-c3cccc([N+](=O)[O-])c3)n2C)c1	16µM	i	i	?	i	i
c1ccc2[nH]c(CCCCCc3nc4ccccc4[nH]3)nc2c1	?	i	nt	?	i	i
CCOC(=O)c1ccc(NC(=O)CCn2c(=O)c3cccn3c3ccccc32)cc1	i	nt	i	?	i	i
Cc1ccc(S(=O)(=O)NCc2csc(C)n2)cc1	i	i	nt	i	i	i
Cc1cc(C)c2oc(-c3cccc(NC(=O)c4cc5ccccc5o4)c3)nc2c1	?	nt	i[12.3 µM]	?	i	i
CC1(C)CC(Cc2ccc(C(=O)c3ccccc3)cc2)N(C(=O)OC(C)(C)C)N1 (stereo not given)	4.1µM	i	nt	6.5µM	i	?
